Laboratory results from PubChem BioAssay (NCI).
Compounds without any hit were thinned out: in the full panel of roughly 83,000, 20% have a hit.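 Negative percent growth values reflect cell death: -40 means 40% of the cells present at the start died, and -100 means all died.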 Active and inactive are the calls of the source.

What follows are compounds tested on UACC-62 melanoma (assay: NCI-60 one-dose screen, 48 h (100 = growth as untreated, 0 = no growth, -100 = all killed)). Settings: 10 µM unless noted.
Experimental: Growth inhibition of the UACC-62 human tumor cell line is measured as a screen for anti-cancer activity. Cells are grown in 96 well plates and exposed to the test compound for 48 hours. Compounds are tested at a single concentration, which is 10^-5 M for most compounds. The reported endpoint is percent growth (GI% or GIPRCNT), where numbers from 0 - 100% represent growth inhibition, and numbers from -100% - 0 represent cell death. For example, a value of 40 represents 60% growth inhibition. A value of 0 means no net growth occurred over the course of the experiment. A value of -40 indicates 40% of cells at the beginning of the experiment died by the end of the experiment. A value of -100 means all cells are dead at the end of the experiment.
NCI-60 Human Tumor Cell Lines Screen was performed using the standard one-dose NCI protocol, which is described in more detail at https://dtp.cancer.gov/discovery_development/nci-60/default.htm.
Compounds with GIPRCNT values below 10 were considered active. Activity score was based on GIPRCNT using the following formula: […]
Score is 0 for GIPRCNT values of 100 or above, 50 for GIPRCNT values of 0, and 100 for GIPRCNT values of -100.

SMILES | growth
O[C@@H](c1cc(C(F)(F)F)nc2c(C(F)(F)F)cccc12)[C@H]1CCCCN1 | 56.2% (inactive)
COc1ccc(/C(C)=C(\c2ccc(OCCN3CCCCCC3)cc2)c2ccc(OC(=O)c3ccccc3)cc2)cc1 | 19.1% (inactive)
O=C(CSc1nnc2sc(Nc3cccc(Cl)c3)nn12)c1ccc(F)cc1 | 82.7% (inactive)
CC1(C)CC2=C3C=C[C@@H]4[C@@]5(C)CC[C@H](O)C(C)(C)[C@@H]5CC[C@@]4(C)[C@]3(C)CC[C@@]2(C(=O)O)CC1=O | 53.6% (inactive)
C/C(C=O)=C\c1ccc2c(c1)OCO2 | 105% (inactive)
COc1cc(OC)cc(C2C(C#N)=C(N)Oc3c2ccc2ccc(O)cc32)c1 (stereo not given) | 28.9% (inactive)
O=C1NC(=C(Cl)Cl)/C(=N/S(=O)(=O)N2CCCCC2)N1 | 46.6% (inactive)
CC1(C)CCC(S(=O)(=O)c2ccc3c(c2)/C(=N\O)c2cc(S(=O)(=O)N4CCN(c5ccc(F)cc5O)CC4)ccc2-3)CC1 | -69.7% (active)
Cc1ccc2[nH]c(-c3ccc(S(C)(=O)=O)cc3)c(/C=N/N=C(N)N)c2c1 | 41.5% (inactive)
COc1cc(C2C3=C(COC3=O)N(CCO)c3cc4c(cc32)OCCO4)cc(OC)c1OC (stereo not given) | 6.33% (active)
N#C/C(=C\c1ccc(Br)cc1)c1cc2ccccc2[nH]1 | 87.8% (inactive)
COP(=O)(OC)c1nnn(-c2cccc([N+](=O)[O-])c2)c1C | 99.2% (inactive)
CCC/C(=N\NC(N)=O)C(OC)OC | 100% (inactive)
COc1ccc(C2=C/C(=C\c3ccc(Cl)cc3)C(=O)N2/N=C/c2ccc(Cl)cc2)cc1 | 84.4% (inactive)
O=C(O)c1cn(C2CC2)c2cc(N3CCN(C(=O)N/N=C/c4ccccc4)CC3)c(F)cc2c1=O | 95.3% (inactive)
Cc1ccc(C)c(-n2c(-c3ccc(Br)cc3)csc2=NC(=O)c2ccccc2F)c1 | 60.7% (inactive)
Cc1ncc(C(=O)Nc2ccc(CN3CCN(C)CC3)c(C(F)(F)F)c2)cc1C#Cc1cnc(N)c2cnccc12 | -65.2% (active)
CCCn1c(=S)sc2c1nc(C)n1c(Nc3ccccc3)nnc21 | 32.3% (inactive)
C#CC#CC#CC#CC#CC#CC#CC#CCC1OCC(COC(=O)O[C@@H](C(=O)O[C@H]2C[C@@]3(O)[C@@H](OC(=O)c4ccccc4)[C@@H]4[C@]5(OC(C)=O)CO[C@@H]5C[C@H](O)[C@@]4(C)C(=O)[C@H](OC(C)=O)C(=C2C)C3(C)C)[C@@H](NC(=O)c2ccccc2)c2ccccc2)O1 (stereo not given in full) | 22.3% (inactive)
CCCCCCCCn1ccc2cc(NC(=O)Cn3cc(CN4CCCCCC4)nn3)ccc21 | -70.9% (active)

SMILES | growth
Cc1cccc(NC(=O)CSc2nc3ccc([N+](=O)[O-])cc3[nH]2)c1 | 42.6% (inactive)
COc1cccc(NC(=O)c2cccc(C3CCc4c(cc(OC)c(OC)c4OC)O3)c2)c1 (stereo not given) | 40.6% (inactive)
Cc1ccc(C)n1/C=C/n1c(C)ccc1C | 98.8% (inactive)
CO[C@H](C(=O)[C@@H](O)[C@@H](C)O)[C@@H]1Cc2cc3cc(O[C@H]4C[C@@H](O[C@H]5C[C@@H](O)[C@H](O)C(C)O5)[C@H](O)C(C)O4)c(C)c(O)c3c(O)c2C(=O)[C@H]1O[C@H]1C[C@@H](O[C@H]2C[C@@H](O[C@H]3C[C@@H](OC)[C@H](O)C(C)O3)[C@@H](O)C(C)O2)C(O)(O)C(C)O1 (stereo not given in full) | -43.5% (active)
CN(C)c1ccc(/C=C/C(=O)c2ccccc2)cc1 | 93.1% (inactive)
CN1CCN(Cc2ccc(NC(=O)c3cncc(C#Cc4cncc5[nH]ncc45)c3)cc2C(F)(F)F)CC1 | -49.2% (active)
CC1COCC(C)N1C1=C(Cl)C(=O)c2ccccc2C1=O (stereo not given) | 76.6% (inactive)
Cc1cc(C)c(-c2c(O)c(Br)c(-c3c(C)cc(C)c(Br)c3C)c(O)c2Br)c(C)c1Br | 14.8% (inactive)
COc1ccc(Cc2nnc(Nc3nc4ccccc4s3)s2)cc1 | 89.6% (inactive)
Nc1nc(C(=O)N/N=C/c2ccc(N3CCOCC3)cc2)nn1-c1ccc(S(N)(=O)=O)cc1 | 102% (inactive)
C=CC(=O)NCCOc1cccc(Nc2cc(NCCCNC(=O)C3CCC3)c(Br)cn2)c1 | -34.7% (active)
N#Cc1c(-c2ccccc2)cc(-c2ccccc2)n(CCCC(=O)NO)c1=O | 9.37% (active)
COc1ccc(/C=C/C(=O)c2ccc(Nc3nc(Nc4ccc(F)cc4)nc(Nc4ccc(Cl)cc4)n3)cc2)cc1 | 105% (inactive)
CC12CCC(/C(=C/NNc3ccc([N+](=O)[O-])cc3[N+](=O)[O-])C1=O)C2(C)C (stereo not given) | 64.5% (inactive)
CC(=O)N/C(=C1/OC(C(O)C(O)C(O)CO)CN1C)[P+](c1ccccc1)(c1ccccc1)c1ccccc1 (stereo not given) | 98.6% (inactive)
NNC(=S)N/N=C/c1ccccn1 | 20.7% (inactive)
CCOC(=O)n1cc(-c2nonc2-c2cn(C)c3ccccc23)c2ccccc21 | 30.6% (inactive)
CCN(CC)CCOc1nc2c3ccc(Cl)cc3nn2c2ccccc12 | 9.05% (active)
C[N+](C)(C/C=C/c1ccccc1)Cc1ccccc1 | 99.3% (inactive)
O=C1/C(=C/c2ccc(C(F)(F)F)cc2)COc2ccc(O)c(O)c21 | 12.2% (inactive)
